Inconclusive results are not listed. Entries that show only a call come without a potency. Unmarked numbers belong to inactive results. The source made the active and inactive calls. Calls follow the shape of the dose curve; as a rule, active = well fitted cell-killing curve with a large enough effect; inconclusive = small, poorly fitted or top-dose-only effect; inactive = no such curve, though single readings can be large or run the other way.
Potency is read from the fitted curve at half-maximal effect.

The nature of the assay: qHTS of pediatric cancer cell lines to identify multiple opportunities for drug repurposing: Primary screen for Rh41 cells (AID 1347108). Also: nearly all actives have a fitted effect of over 70% in size.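 As to activity change, negative = cytotoxic: luminescence drop marks cytotoxic hits.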 Particulars: Rh41 rhabdomyosarcoma viability, CellTiter-Glo luminescence, 48 h; series mostly up to 46 µM. The source says: Drug repurposing or repositioning has been offered as a strategy for drug development in oncology programs. This approach has special potential for childhood cancers and other rare or orphan diseases, where the expected return on new drug development has been a disincentive to pharmaceuticals. […] In this project we exploit the poly-pharmacology of drugs to discover new indications via phenotypic screening of a panel of 19 well-characterized cell lines derived from solid tumors seen in children and adolescents. The goal is to identify approved drugs with previously unrecognized anticancer properties that has the potential to reveal new mechanisms and biological processes involved in carcinogenesis or drug resistance. We employed a titration-based paradigm (quantitative high-throughput screening or qHTS), where all compounds were tested at multiple concentrations for their effect on cell viability. Concentration-response curves (CRCs) were derived directly from the primary screen, and both potency and efficacy values were used to identify compounds with robust bioactivity profiles. We screened the NIH Chemical Genomics Center (NCGC) Pharmaceutical Collection (NPC) and Mechanism Interrogation Plate (MIPE) small molecule collections of approved and investigational compounds against these cell lines; and measured metabolically active cells after 48 hours of compound treatment as a proxy for cell viability. […] Assay Submitter: Nathalia J. Martinez, National Center for Advancing Translational Sciences, National Institutes of Health, Rockville, MD, USA; email: natalia.martinez@nih.gov Shen, M et al. Quantitative high-throughput phenotypic screening of pediatric cancer cell lines identifies multiple opportunities for drug repurposing. Oncotarget 2017 Dec 19;9(4):4758-4772. PMID 29435139.
The cells were obtained from University of North Carolina (UNC), Pediatric Preclinical Testing Program (PPT), and Coriell Institute (CI). qHTS cell viability assay: Cells were assayed in growth media at a density of 500-1,000 cells/well. Five microliters of cells were dispensed into 1,536-well, white, solid-bottom, TC-treated plates (Greiner Bio One) using a multidrop dispenser and incubated at 37 degrees C, 5% CO2, under a humidified atmosphere for 5 hours. Twenty-three nanoliters of compounds and controls (neutral control DMSO or positive control bortezomib at final concentration of 2.3 µM) were subsequently transferred by Kalypsys pintool. For primary screens, the MIPE collection was tested at 11-point dilutions (final concentrations range from 0.78 nM to 46 µM) and the NPC collection at 8-point dilutions (final concentrations range from 0.59 nM to 46 µM). Compounds tested in follow-up screens were assayed at 11-point dilutions. Cells were incubated for 48 hours, followed by addition of 3 µL of CellTiter-Glo (Promega). After a 15 min incubation at room temperature, samples were analyzed for luminescence intensity using a ViewLux High-throughput CCD imager equipped with clear filters.
Take `COc1nc(C)cnc1NS(=O)(=O)c1cccnc1-c1ccc(-c2nnco2)cc1`: the Potency result was “inactive”.

With `COc1cc(CNC(=O)CCCCC=CC(C)C)ccc1O`, the Potency result is “inactive”.

For the compound `CS(=O)(=O)c1ccc(C2=C(c3ccccc3)C(=O)OC2)cc1`, the Potency entry is “inactive”.

For `CCCCN(CCCC)CC(O)c1cc(Cl)cc2c1-c1ccc(Cl)cc1C2=Cc1ccc(Cl)cc1` (stereo not given), the Potency entry was “inactive”.

Regarding `Cc1nn(Cc2ccccc2Cl)c(C)c1CN(C)CC(O)COc1ccc(Cl)cc1` (stereo not given), the Potency was 18.7 µM (active).

For the compound `CN(C)CCOc1ccc(-c2nc(-c3ccc4c(c3)CCC4=NO)c(-c3ccncc3)[nH]2)cc1`, the Potency was 23.5 µM (active).

For `CO[C@H]1C=CO[C@@]2(C)Oc3c(C)c(O)c4c(O)c(c(C=NN5CCN(C)CC5)c(O)c4c3C2=O)NC(=O)C(C)=CC=C[C@H](C)[C@H](O)[C@@H](C)[C@@H](O)[C@@H](C)[C@H](OC(C)=O)[C@H]1C`, the activity change, negative = cytotoxic was -8.55% [at 9.22 µM].

As for `CN1CCC(COc2cnc(-c3cccc(Cn4nc(-c5cccc(C#N)c5)ccc4=O)c3)nc2)CC1`, the Potency was 3.72 µM (active).

Turning to `CCNC(=O)Nc1ccc(Oc2ncnc(N)c2C=NOC)cc1Cl`, the Potency entry was “inactive”.

For the compound `CC[C@H](NC(=O)[C@H](C)NC)C(=O)N1C[C@@H](O)C[C@H]1Cc1c(-c2[nH]c3cc(F)ccc3c2C[C@H]2C[C@H](O)CN2C(=O)[C@H](CC)NC(=O)[C@H](C)NC)[nH]c2cc(F)ccc12`, the Potency entry is “inactive”.

For `NC(=O)c1ncn([C@@H]2O[C@H](CO)[C@@H](O)[C@@H]2O)n1`, the Potency result is “inactive”.

As to `CCN(CC)CCCCNc1nc2cc(Cl)c(Cl)cc2nc1-c1ccc(-c2cccs2)s1`, the Potency was 23.5 µM (active).

`CC1C(=O)OC2C(O)C34C5CC(C(C)(C)C)C36C(OC(=O)C6O)OC4(C(=O)O5)C12O` (stereo not given): the Potency entry is “inactive”.

Turning to `Cc1nc(C(=O)NCC(=O)O)c(O)c2ccc(Oc3ccccc3)cc12`, the Potency result is “inactive”.

Regarding `COc1cc2nc(-c3cc(F)ccc3O)nc(N[C@@H]3CNC[C@@H]3C(C)(C)O)c2cc1OC`, the Potency is 23.5 µM (active).

As to `CCOC(=O)N1CCN([N+]([O-])=NOc2cc(ON=[N+]([O-])N3CCN(C(=O)OCC)CC3)c([N+](=O)[O-])cc2[N+](=O)[O-])CC1`, the Potency result was “inactive”.

`C[C@]12CCC3=C4CCC(=O)C=C4CC[C@@H]3[C@H]1CC[C@@]2(O)CC#N`: the Potency entry was “inactive”.

On to `CCC(=O)OCC(=O)[C@@]1(OC(=O)CC)[C@@H](C)C[C@@H]2[C@H]3CCC4=CC(=O)C=C[C@]4(C)[C@@]3(F)[C@@H](O)C[C@@]21C`, for which the Potency is 0.148 µM (active).

For the compound `Cc1cccc(Nc2nc(N[C@@H]3CCCC[C@H]3N)ncc2C(N)=O)c1`, the Potency is 11.8 µM (active).

Regarding `C[C@@]1(C(=O)Nc2ccc(F)nc2)CCCN1c1nc(Nc2cc(C3CC3)[nH]n2)c2cccn2n1`, the Potency is 0.0743 µM (active).

For the compound `COc1ccc(-c2cc3nccn3c(Nc3ncccc3C(N)=O)n2)cc1OC`, the Potency was 2.35 µM (active).

Regarding `O=C(CC12CC3CC(CC(C3)C1)C2)Nc1cccc2nc(NCCNCCO)ccc12`, the Potency result was “inactive”.

Consider `Cc1ccc2c(=O)c3cccc(CC(=O)O)c3oc2c1C`, for which the Potency is 23.5 µM (active).

As for `O=C(O)C1=CO[C@@H](O[C@@H]2O[C@H](CO)[C@H](O)[C@H](O)[C@H]2O)[C@@H]2C(CO)=CC[C@H]12`, the Potency entry was “inactive”.

Take `C[C@@H]1C[C@H]2[C@@H]3CCC4=CC(=O)C=C[C@]4(C)[C@@]3(F)[C@@H](O)C[C@]2(C)[C@@]1(O)C(=O)CO`: the Potency entry is “inactive”.

Turning to `CN1CCN2c3ncccc3Cc3ccccc3C2C1` (stereo not given), the Potency result is “inactive”.

As to `CO[C@H]1/C=C\O[C@@]2(C)Oc3c(C)c(O)c4c(O)c(c5c(nc6cc(C)ccn65)c4c3C2=O)NC(=O)C(C)=CC=C[C@H](C)[C@H](O)[C@@H](C)[C@@H](O)[C@@H](C)[C@H](OC(C)=O)[C@H]1C`, the Potency entry was “inactive”.

With `CN(C)c1nc(Cc2ccc(NC(=O)c3ccc(C(F)(F)F)cc3)cc2)nc(N(C)C)c1CC(=O)O`, the Potency result was “inactive”.

`CCC(=O)N1CCN(c2ccc(-n3c(=O)ccc4cnc5ccc(-c6cnc7ccccc7c6)cc5c43)cc2C(F)(F)F)CC1`: the Potency was 0.0743 µM (active).

Consider `CCN1C[C@H](C)n2c(c(O)c3c(=O)n(Cc4ccc(F)c(Cl)c4)nc(C(=O)NC)c32)C1=O`, for which the Potency result was “inactive”.

`O=C(Nc1ncc(SCCN2CCCC2)s1)[C@]1(c2ccc(S(=O)(=O)C3CC3)cc2)C[C@@H]1C1CCCCC1`: the Potency was 18.7 µM (active).

As to `CC[C@H](CC#N)OC(=O)N[C@@H](C)c1cccc(NC(=O)Nc2ccc(-c3cnco3)c(OC)c2)c1`, the Potency entry was “inactive”.

Regarding `Cc1ccc2c(c1)c1c(n2CCc2ccc(C)nc2)CCN(C)C1`, the Potency entry was “inactive”.

Consider `CC(NCCc1ccc(O)cc1)C(O)c1ccc(O)cc1` (stereo not given), for which the Potency result is “inactive”.

`COc1ccc(Cn2ccc3ccc(C(=O)NO)cc32)cc1`: the Potency entry was “inactive”.

Regarding `OC(c1cc(C(F)(F)F)nc2c(C(F)(F)F)cccc12)C1CCCCN1` (stereo not given), the Potency result was “inactive”.

Turning to `Nc1ncnc2c1ncn2[C@@H]1O[C@H](CO)[C@@H](O)[C@@H]1O`, the Potency was 2.35 µM (active).

For `O=C1C(c2c(O)[nH]c3ccccc23)=Nc2ccccc21`, the Potency entry is “inactive”.

In the case of `Cc1ccccc1-n1c(Cn2nc(-c3cccc(O)c3)c3c(N)ncnc32)nc2cccc(C)c2c1=O`, the Potency is 3.72 µM (active).

Take `Cc1cn([C@@H]2C[C@@H](O)[C@H](CO)O2)c(=O)[nH]c1=O`: the Potency result was “inactive”.

Values taken from PubChem BioAssay (NCATS).
